From PubChem
KB-3-1 tox: kills parental KB-3-1 adenocarcinoma cells | Potency, µM (series often up to 46.1 µM), usual class: cytotoxic | hit rate 1.4% among 400,000 | AID 1347075 | KB-3-1 viability, CellTiter-Glo ATP luminescence, 72 h; also: potency is read from the fitted curve at half-maximal effect; % is scaled to controls: 0 for no effect and ±100 for the full control effect; nearly all actives have a fitted effect of over 60% in size
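Cells are dispensed, compounds pinned in, plates held at 37 °C for 72 h, then CellTiter-Glo is added and luminescence read after 10 minutes. Cell line: parental KB-3-1 in phenol-red-free DMEM, 10% FBS.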
KB-V1 MDR tox: KB-V1 MDR subline cytotoxicity | KB-V1 MDR cells viability, CellTiter-Glo, 72 h | Potency, µM (highest dose often 46.1 µM), most hits filed as cytotoxic | hit rate 3.4% among 400,000; also: potency is read from the fitted curve at half-maximal effect; % is scaled to controls: 0 for no effect and ±100 for the full control effect; nearly all actives have a fitted effect of over 60% in size
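In this primary screen, KB-V1 cells overexpressing P-gp are incubated with library compounds (lowest to highest concentration) for 72 h at 37 degrees C before a luminescent ATP viability read.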
D3 antag: D3 dopamine receptor (human) antagonism; D3R cells, DiscoveRx beta-arrestin luminescence, antagonist mode; active compounds read low; max response, negative = inhibition, %; hit rate 2.5% among 360,000; in the data active = max response below about -50%; inconclusive = no clear call, values can overlap the other calls; also: % is scaled to controls: 0 for no effect and ±100 for the full control effect
Target sequence (P35462 whole entry, looked up): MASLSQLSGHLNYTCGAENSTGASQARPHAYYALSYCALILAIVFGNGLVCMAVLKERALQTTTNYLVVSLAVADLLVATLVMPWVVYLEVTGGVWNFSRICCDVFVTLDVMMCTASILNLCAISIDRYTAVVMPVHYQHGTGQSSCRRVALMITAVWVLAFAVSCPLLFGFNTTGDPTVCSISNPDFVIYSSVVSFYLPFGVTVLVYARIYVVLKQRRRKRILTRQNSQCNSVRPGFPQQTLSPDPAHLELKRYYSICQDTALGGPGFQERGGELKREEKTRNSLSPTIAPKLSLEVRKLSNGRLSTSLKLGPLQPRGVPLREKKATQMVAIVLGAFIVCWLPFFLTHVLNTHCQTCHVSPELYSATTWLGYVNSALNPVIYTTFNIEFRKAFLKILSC
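Cells expressing the human receptor were seeded at 1500 cells/well, incubated overnight at 37 degrees C in 5% CO2, then exposed to library compounds with dopamine controls for 90 minutes at 37 degrees C before luminescent detection.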
D3 ag: agonists of human D3 dopamine receptor | P35462 | D3R DiscoveRx beta-arrestin cells, luminescence, 90 min | max activation, % | hit rate 0.58% among 410,000 | AID 652048; in the data active = max activation above about 30%; also: 0% is about no effect
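Agonist mode: compounds and dopamine controls were applied to plated cells for 90 min at 37 degrees C after an overnight attachment at 1500 cells/well. Luminescent read-out followed 30 - 60 minutes at room temperature with DiscoveRx detection reagent.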
SW480 rereplic: induces DNA re-replication in SW480 colon adenocarcinoma cells | SW480 DNA re-replication, Hoechst DNA content imaging, 48 h | Potency, µM (top dose mostly 46.1 µM), inactives show at the highest dose re-replication activation, most hits filed as activators | hit rate 1.8% among 340,000 | AID 624297; also: potency is read from the fitted curve at half-maximal effect; % of control where 0% means no effect; nearly all actives have a fitted effect of over 55% in size
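250 cells/well; 23 nL cpd via pin tool; 48 hr, 37 C, 5% CO2; Hoechst 40 min; imager read of total nuclear intensity, ex 405/em 500-530 nm.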
MCF10A rereplic: DNA re-replication induction in MCF 10a cells | MCF 10A DNA re-replication, Hoechst nuclear intensity, 48 h | Potency, µM (top dose mostly 46.1 µM), for inactives: top-dose activity, positive = re-replication, actives largely listed as activators | hit rate 2.9% among 350,000 | AID 624296; also: potency is read from the fitted curve at half-maximal effect; % of control where 0% means no effect; nearly all actives have a fitted effect of over 50% in size
Starred values were filed as active, the others as inactive; i = inactive; ? = inconclusive; / = no result given; ! = not active in a repeat. Rows were chosen to be rich in hits. Some 8.9% of all compounds tested hit in one or more screens of this group. Unless noted, calls follow the shape of the dose curve; as a rule, active = well fitted curve in the direction sought with a large enough effect; inconclusive = small, poorly fitted or top-dose-only effect, or another doubt; inactive = no such curve, though single readings can be large; an effect the other way counts as inactive or inconclusive.

SMILES | KB-3-1 tox | KB-V1 MDR tox | D3 antag | D3 ag | SW480 rereplic | MCF10A rereplic
COC(=O)c1ccccc1NC(=O)CSc1c2c(nc3ccc(Cl)cc13)CCCC2 | / | / | / | -5 | / | /
CCN=c1scc(-c2ccco2)n1/N=C/c1ccc(OC)c(O)c1 | i | ? | 10 | 8 | 1% | ?
CN(Cc1ccccc1)c1nc2c(c(=O)[nH]c(=O)n2C)n1CCCSc1ncccn1 | ? | 2.6µM* | -14 | -3 | 1% | 18%
CCCS(=O)(=O)N1CCc2ccc(NC(=O)C3CCCO3)cc2C1 (configuration not stated) | / | / | 38 | 6 | -6% | 10%
Clc1ccccc1Nc1nnc(-c2ccncc2)s1 | ? | 9.2µM* | -24 | -10 | -7% | -7%
COc1ccc2nc(C)cc(SCC(=O)N/N=C/c3cccc4ccccc34)c2c1 | ? | 5.8µM* | 43 | 24 | 4.6µM* | 3.7µM*
Cn1c(CSCc2ccccc2Cl)nnc1SCC(=O)Nc1nccs1 | i | 21µM* | 0 | 11 | -11% | 12%
O=C(/C=C/c1ccc(Br)cc1)N1CCN(Cc2ccccc2)CC1 | i | ? | 7 | -7 | -3% | ?
Cn1c(=O)c2c([nH]c(=O)n2Cc2ccc(Cl)cc2Cl)n(C)c1=O | i | i | / | 0 | / | /
CCOC(=O)Nc1ccc(/C=C/c2ccnc3ccccc23)cc1 | i | i | / | / | / | /
Cc1ccc(C2CC(=O)C=C(NCC(C)C)C2)cc1 (configuration not stated) | ? | ? | -11 | 3 | -12% | ?
Cn1c(=O)n(CC(=O)NC2CCCCC2)c(=O)c2ccccc21 | i | i | -59* | -7 | -5% | 0%
Cc1ccc(-c2ccc(=O)n(CC(=O)Nc3ccc(C)cc3Cl)n2)cc1 | i | i | / | 4 | / | /
Oc1cccc2c(CC(O)c3c[nH]c4ccccc34)ccnc12 (configuration not stated) | 0.73µM* | ? | / | / | / | /
N#CC(C#N)=c1ccc2c(c1)NC1(CCCCC1)N=2 | ? | ? | -78* | -22 | 13µM* | ?
CCN1C(=O)NC2=C(C(=O)c3ccccc32)C1c1ccccc1F (configuration not stated) | i | i | -62* | -5 | 1% | ?
COc1ccc(S(=O)(=O)NC2CCCCC2)cc1C(=O)N1CCCCC1 | i | i | -66* | 2 | 3% | 0%
O=C(CSc1nc2ccccc2c(=O)[nH]1)c1ccc(O)c(O)c1 | ? | 18µM* | 44 | 6 | 2% | 22%
COc1ccc(/C(N)=N/OC(=O)N2CCOCC2)cc1 | i | i | -9 | -5 | ? | 21µM*
O=[N+]([O-])c1ccc(S(=O)(=O)NCC(c2ccco2)N2CCc3ccccc3C2)cc1 (configuration not stated) | i | ? | -57* | -4 | -2% | 11%
O=C(NNC(=O)c1ccccc1O)c1ccc(Br)cc1 | i | i | 15 | 8 | 2.9µM* | -8%
Cc1ccsc1C(=O)OCC(=O)N(Cc1ccccc1)C(C)C | ? | i | 0 | 1 | -7% | 7%
CCOC(=O)C1[C@H]2C(=O)N(CCCOC)C[C@]23C=C[C@H]1O3 (some centres not stated) | i | i | 17 | 12 | 5% | -2%
Cc1ccc(C(=O)Nc2c(C(=O)Nc3ccc(C)c(C)c3)sc3nc(C)cc(C)c23)cc1 | ? | ? | / | 3 | / | /
CCOC(=O)c1c(CN2CCNCC2)nc2ccc(Cl)cc2c1-c1ccccc1 | ? | 23µM* | 6 | -3 | ? | ?
SMILES | KB-3-1 tox | KB-V1 MDR tox | D3 antag | D3 ag | SW480 rereplic | MCF10A rereplic
COc1ccc(CCN2C(=O)C3C4C=CC(C3C2=O)C2C(=O)N(CCc3ccc(OC)c(OC)c3)C(=O)C42)cc1OC (configuration not stated) | ? | i | -19 | 31* | 3% | 2%
COc1cc(C(O)c2nc(-c3ccc(F)cc3OC)cs2)ccc1F (configuration not stated) | i | i | 9 | 9 | / | /
CC1Nc2ncnc(N3CCc4ccccc4C3)c2N(Cc2ccc(Cl)cc2)C1=O (configuration not stated) | i | ? | 0 | -18 | ? | 20%
O=C(c1ccc(F)cc1)N1CCC(c2nc3ccccc3s2)CC1 | i | ? | / | 0 | / | /
Cc1nn(-c2ccccc2)c(Cl)c1/C=C(\C#N)C(=O)NC(C)C | ? | i | 4 | -5 | ? | 23µM*
CCCN1CCC(C(=O)NC(c2ccc(F)cc2)c2ncccc2C)CC1 (configuration not stated) | i | i | -57* | -10 | / | /
CCOc1ccc(NC(=O)Cn2cc(C(=O)c3ccc(C)c(C)c3)c(=O)c3cc4c(cc32)OCCO4)cc1 | i | ? | / | -15 | / | /
COc1cccc(/C=N/NC(=O)CCn2cnc3ccccc32)c1 | i | i | -4 | 7 | 3.7µM* | ?
CC(=O)ON=C1C=CC(=C(C#N)c2ccccc2)C=C1 | 3.7µM* | 7.3µM* | -105* | -26 | / | /
Cc1ccc(/C=N/NC(=O)CN(Cc2ccccc2)S(=O)(=O)c2ccc3c(c2)OCCO3)cc1 | i | 5.8µM* | 16 | 26 | ? | 16%
COc1ccc(NC(=O)Nc2cccc(-c3cn4cccnc4n3)c2)cc1 | i | i | / | 2 | / | /
C/C(=N/NC(=O)c1ccoc1C)c1ccc(N2CCOCC2)cc1 | i | i | -10 | -19 | -11% | -3%
Cc1ccc(C)c(Cn2c(=O)n(Cc3ccccc3)c(=O)c3c2c2cc(C)ccc2n3C)c1 | i | ? | / | 6 | / | /
CCCC(=O)OCCNc1cc(SCc2ccco2)c2nonc2c1[N+](=O)[O-] | i | i | 3 | -4 | ? | ?
CC(CN1CCCCC1)OC(=O)c1ccc(Cl)cc1 (configuration not stated) | i | i | -56* | -18 | -3% | -23%
O=C(c1ccco1)N1CCN(C(=O)c2cccs2)CC1 | i | i | -56* | -2 | 6.5µM* | 1.8µM*
CC(=O)Oc1ccccc1Cn1c(C)c(C(=O)N(C)Cc2ccc(F)cc2)sc1=O | ? | 18µM* | 3 | 2 | / | /
COc1ccccc1NC(=O)c1cccc(S(=O)(=O)N2CCOCC2)c1 | i | i | -52* | 3 | 1% | -4%
CCOc1ccc(/C=C(\C#N)C(=O)Nc2ccccn2)cc1 | i | i | -7 | -3 | -5% | 8%
Cc1[nH]nc(N=CC2=C(O)CC(c3ccco3)CC2=O)c1-c1ccccc1 (configuration not stated) | i | 16µM*! | -13 | 6 | -5% | 8%
O=C(Nc1nccs1)c1ccc(COc2ccc(Cl)cc2)o1 | i | ? | 39 | 13 | -3% | 18%
